Laboratory results: the supplement of paper PMC6089552
± gives the standard deviation of the averaged measurements. About 300 (9.4%) of roughly 3,200 compounds showed activity. For the sample, actives were picked, then their nearest neighbours and some compounds at random.

Tested on: A673/TR/shEF
Experiment: cell viability (LOESS-normalised, relative to median of negative controls) (log2 ratio); higher = more viable cells (less compound effect), active = hit call of the paper (over 3 MAD below the median)
Conditions: treatment time: 72 h
In short: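 Viability of A673/TR/shEF Ewing sarcoma cells was determined by CellTiter-Glo luminescence. The cells, at 1,500 per well in 384-well plates, were grown with or without doxycycline from 24 h before compound addition to switch on EWS-FLI1 shRNA knockdown, then exposed for three days to library compounds at two or more concentrations or to DMSO controls. Signals were LOESS-corrected plate by plate, normalised to the negative-control median and log2-transformed.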

[1] = 0.25 µM, library screen: screen1, EWS-FLI1 expression: high (no doxycycline)
[2] = 0.25 µM, library screen: screen1, EWS-FLI1 expression: low (doxycycline-induced shRNA knockdown)
[3] = 2.5 µM, library screen: screen1, EWS-FLI1 expression: high (no doxycycline)
[4] = 2.5 µM, library screen: screen1, EWS-FLI1 expression: low (doxycycline-induced shRNA knockdown)
[5] = 0.103 µM, library screen: screen3, EWS-FLI1 expression: high (no doxycycline)
[6] = 0.103 µM, library screen: screen3, EWS-FLI1 expression: low (doxycycline-induced shRNA knockdown)
[7] = 0.308 µM, library screen: screen3, EWS-FLI1 expression: high (no doxycycline)
[8] = 0.308 µM, library screen: screen3, EWS-FLI1 expression: low (doxycycline-induced shRNA knockdown)
[9] = 0.926 µM, library screen: screen3, EWS-FLI1 expression: high (no doxycycline)
[10] = 0.926 µM, library screen: screen3, EWS-FLI1 expression: low (doxycycline-induced shRNA knockdown)
[11] = 2.8 µM, library screen: screen3, EWS-FLI1 expression: high (no doxycycline)
[12] = 2.8 µM, library screen: screen3, EWS-FLI1 expression: low (doxycycline-induced shRNA knockdown)
[13] = 8.3 µM, library screen: screen3, EWS-FLI1 expression: high (no doxycycline)
[14] = 8.3 µM, library screen: screen3, EWS-FLI1 expression: low (doxycycline-induced shRNA knockdown)
[15] = 25 µM, library screen: screen3, EWS-FLI1 expression: high (no doxycycline)
[16] = 25 µM, library screen: screen3, EWS-FLI1 expression: low (doxycycline-induced shRNA knockdown)
[17] = 0.25 µM, library screen: screen2, EWS-FLI1 expression: high (no doxycycline)
[18] = 0.25 µM, library screen: screen2, EWS-FLI1 expression: low (doxycycline-induced shRNA knockdown)
[19] = 2.5 µM, library screen: screen2, EWS-FLI1 expression: high (no doxycycline)
[20] = 2.5 µM, library screen: screen2, EWS-FLI1 expression: low (doxycycline-induced shRNA knockdown)

Measured: cell viability (log2)

COc1ccc(OC)c(C2NC(=S)NC(C)=C2C(=O)Nc2ccccc2Cl)c1 (stereo not given)
inactive: [1] 0.0287 | [2] 0.0702 | [3] 0.112 | [4] 0.148

COc1cccc2c1C(=O)c1c(O)c3c(c(O)c1C2=O)C[C@@](O)(C(=O)CO)C[C@@H]3O[C@H]1C[C@H](N)[C@@H](O)[C@H](C)O1
active: [5] -0.347 | [6] -0.195 | [7] -1.12 | [8] -0.399 | [9] -1.58 | [10] -0.41 | [11] -3.26 | [12] -1.19 | [13] -4.26 | [14] -4.27 | [15] -4.26 | [16] -4.25

CC(=O)[C@]1(O)Cc2c(O)c3c(c(O)c2[C@@H](O[C@H]2C[C@H](N)[C@H](O)[C@H](C)O2)C1)C(=O)c1ccccc1C3=O
active: [17] -2.37 | [18] -0.307 | [19] -3.12 | [20] -0.984

COc1cccc2c1C(=O)c1c(O)c3c(c(O)c1C2=O)C[C@@](O)(C(=O)CO)C[C@@H]3O[C@H]1C[C@H](N)[C@H](O)[C@H](C)O1
inactive: [5] -0.177 | [6] -0.0878
active: [7] -0.86 | [8] -0.36 | [9] -1.59 | [10] -0.403 | [11] -2.62 | [12] -1.5 | [13] -4.26 | [14] -4.27 | [15] -4.05 | [16] -4.25

COc1cccc2c1C(=O)c1c(O)c3c(c(O)c1C2=O)C[C@@](O)(C(C)=O)C[C@@H]3O[C@H]1C[C@H](N)[C@H](O)[C@H](C)O1
active: [5] -0.695 | [17] -1.6 | [18] -0.269 | [7] -1.27 | [8] -0.403 | [9] -2.5 | [10] -0.592 | [19] -2.54 | [20] -0.371 | [11] -3.11 | [12] -1.48 | [13] -4.09 | [14] -3.66 | [15] -4.26 | [16] -4.25
-0.133 ± 0.18: [6]

Cc1cccc(-n2ncc3c(N4CCCC4)ncnc32)c1
inactive: [1] 0.069 | [2] 0.0339 | [3] 0.118 | [4] 0.0767

COc1cc(-c2oc3c(OC)c(O)cc(O)c3c(=O)c2O)ccc1O
inactive: [1] 0.0554 | [2] 0.0375 | [3] 0.0118 | [4] 0.0806

COc1ccc(OC)c(CN2CCN(Cc3c[nH]c4ccccc34)CC2)c1
inactive: [1] 0.113 | [2] 0.0685 | [3] 0.072 | [4] 0.0923

C[C@@H](O)[C@H]1C(=O)N2C(C(=O)[O-])=C(SC3Cn4cnc[n+]4C3)[C@H](C)[C@H]12 (stereo not given in full)
inactive: [5] 0.0935 | [6] 0.0362 | [7] 0.108 | [8] 0.0849 | [9] 0.0657 | [10] 0.0643 | [11] 0.107 | [12] 0.0482 | [13] 0.0477 | [14] 0.0712 | [15] 0.131 | [16] 0.0731

CN=c1nc(C2C=CC=CC2)n(C2C=CC=CC2)s1 (stereo not given)
inactive: [17] 0.18 | [18] 0.0729 | [19] 0.119 | [20] 0.0881

C/C(=C\CO)CCC[C@H](C)CCC[C@H](C)CCCC(C)C
inactive: [1] 0.0657 | [2] 0.0273 | [3] 0.135 | [4] -0.104

CCCCC[C@@H](CC(=O)O)C(=O)O
inactive: [1] 0.0401 | [2] 0.147 | [3] 0.16 | [4] 0.126

CO[C@H]1C=CC2CCN3CCC4=C(CC(=O)OC4)[C@]23C1 (stereo not given in full)
inactive: [17] 0.124 | [18] 0.124 | [19] 0.0895 | [20] 0.152

CC1(C)OC(=O)C=C[C@@]2(C)C1C[C@@H](O)[C@]1(C)C2CC[C@@]2(C)[C@H](c3ccoc3)OC(=O)C3OC321 (stereo not given in full)
inactive: [1] 0.0796 | [2] 0.0686 | [3] 0.159 | [4] 0.0743

Cc1nc2ccc(NC(=S)N3CCCC3)cc2nc1C
inactive: [1] -0.0193 | [2] 0.0405 | [3] 0.0212 | [4] 0.0752

CC1=C(C(=O)Nc2cccc(Cl)c2)C(c2cccs2)NC(=S)N1 (stereo not given)
inactive: [1] 0.0938 | [2] 0.0927 | [3] 0.145 | [4] 0.108

O=C(Nc1cccc(Cl)c1)/C(=C\c1ccco1)NC(=O)c1cccs1
inactive: [1] -0.0172 | [2] 0.0581 | [3] 0.0419 | [4] 0.0226

Cc1cn2c(=O)c3ccccc3nc2nc1Nc1ccccc1C(=O)O
inactive: [1] 0.138 | [2] 0.0987 | [3] 0.0749 | [4] 0.0532

O=C1C=CC2=C3c4cc(O)c(O)cc4CC3(O)COC2=C1 (stereo not given)
inactive: [1] 0.163 | [2] 0.195 | [3] 0.225 | [4] 0.28

COc1ccc(C2COc3c(ccc(O)c3OC)C2)c(OC)c1O (stereo not given)
inactive: [1] 0.108 | [2] 0.0205 | [3] 0.0667 | [4] -0.00772

COc1cc(OC)c2c(=O)c(-c3ccccc3)coc2c1
inactive: [1] 0.0176 | [2] 0.0621 | [3] 0.0815 | [4] 0.1
